Experimental data taken from PubChem BioAssay AID1159580 (chemical genetic matrix, 2015).
About 2,000 (36%) of roughly 5,500 compounds were called active. Inconclusive results (about 18%) are left out. Cut-off read from the data, not from the text of the source: active = normalized growth mostly below about 0.91 (no sharp cut-off); inconclusive = no clear call, values can overlap the other calls; inactive = mostly above about 0.92. The list shows a part of the results.

Test: chemical genetic growth profiling, strain panel (AID 1159580);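 note: tested at 20 µM; growth read once vehicle control cultures reached saturation at 30 °C; 1 = growth at the plate median or of vehicle wells; lower values mean less growth of the strain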
Settings: growth OD

Measured: normalized growth

CC(=O)OCC(=O)[C@@]1(O)CCC2C3CCC4=CC(=O)CC[C@]4(C)[C@@]3(F)[C@@H](O)C[C@@]21C (stereo partly specified)
inactive: S. cerevisiae deletion strains, locus YJR066W, strain TOR1, stronger effect = lower value 0.939 | S. cerevisiae deletion strains, locus YKL009W, strain mrt4, stronger effect = lower value 0.973 | S. cerevisiae deletion strains, locus YKL068W, stronger effect = lower value 1.01 | S. cerevisiae deletion strains, locus YKL085W, strain MDH1 (second series), stronger effect = lower value 1.01 | S. cerevisiae deletion strains, locus YKL085W, strain MDH1, stronger effect = lower value 1.01 | S. cerevisiae deletion strains, locus YKL160W, strain elf1, stronger effect = lower value 1.03 | S. cerevisiae deletion strains, locus YKL190W, strain CNB1, stronger effect = lower value 1 | S. cerevisiae deletion strains, locus YKR001C, strain vps1, stronger effect = lower value 0.987 | S. cerevisiae deletion strains, locus YKR026C, strain gcn3, stronger effect = lower value 1.02 | S. cerevisiae deletion strains, locus YKR091W, strain srl3, stronger effect = lower value 1 | S. cerevisiae deletion strains, locus YLL001W, strain dnm1, stronger effect = lower value 1.03 | S. cerevisiae deletion strains, locus YLL026W, stronger effect = lower value 1.01 | S. cerevisiae deletion strains, locus YLL041C, strain sdh2, stronger effect = lower value 1.01 | S. cerevisiae deletion strains, locus YLR027C, strain aat2, stronger effect = lower value 1.02 | S. cerevisiae deletion strains, locus YLR039C, strain RIC1, stronger effect = lower value 1.04 | S. cerevisiae deletion strains, locus YLR058C, strain SHM2, stronger effect = lower value 1.01 | S. cerevisiae deletion strains, locus YLR102C, strain apc9, stronger effect = lower value 1.01 | S. cerevisiae deletion strains, locus YLR113W, strain HOG1, stronger effect = lower value 0.992 | S. cerevisiae deletion strains, locus YLR221C, strain rsa3, stronger effect = lower value 1.02 | S. cerevisiae deletion strains, locus YLR258W, strain gsy2, stronger effect = lower value 1.01 | S. cerevisiae deletion strains, locus YLR262C, strain YPT6 (second series), stronger effect = lower value 1.03 | S. cerevisiae deletion strains, locus YLR262C, strain YPT6, stronger effect = lower value 1.01 | S. cerevisiae deletion strains, locus YLR268W, strain sec22, stronger effect = lower value 0.985 | S. cerevisiae deletion strains, locus YLR320W, strain mms22, stronger effect = lower value 1.05 | S. cerevisiae deletion strains, locus YLR330W, strain CHS5, stronger effect = lower value 1.01 | S. cerevisiae deletion strains, locus YLR342W, strain FKS1 (second series), stronger effect = lower value 1.02 | S. cerevisiae deletion strains, locus YLR342W, strain FKS1, stronger effect = lower value 1.01 | S. cerevisiae deletion strains, locus YLR357W, strain rsc2, stronger effect = lower value 1.01 | S. cerevisiae deletion strains, locus YLR370C, strain arc18, stronger effect = lower value 1.02 | S. cerevisiae deletion strains, locus YLR371W, strain rom2, stronger effect = lower value 1 | S. cerevisiae deletion strains, locus YLR384C, strain iki3, stronger effect = lower value 1.02 | S. cerevisiae deletion strains, locus YLR418C, strain cdc73, stronger effect = lower value 1.01 | S. cerevisiae deletion strains, locus YML016C, strain PPZ1, stronger effect = lower value 1 | S. cerevisiae deletion strains, locus YML032C, strain rad52, stronger effect = lower value 0.992 | S. cerevisiae deletion strains, locus YML120C, strain ndi1, stronger effect = lower value 1.03 | S. cerevisiae deletion strains, locus YML124C, strain tub3, stronger effect = lower value 1.01 | S. cerevisiae deletion strains, locus YMR058W, strain fet3, stronger effect = lower value 1.02 | S. cerevisiae deletion strains, locus YMR078C, strain ctf18, stronger effect = lower value 1.01 | S. cerevisiae deletion strains, locus YMR125W, strain sto1, stronger effect = lower value 1.01 | S. cerevisiae deletion strains, locus YMR129W, stronger effect = lower value 1.01 | S. cerevisiae deletion strains, locus YMR205C, strain PFK2, stronger effect = lower value 1.02 | S. cerevisiae deletion strains, locus YMR223W, strain ubp8, stronger effect = lower value 1.03 | S. cerevisiae deletion strains, locus YMR231W, strain pep5, stronger effect = lower value 1.01 | S. cerevisiae deletion strains, locus YMR307W, strain GAS1, stronger effect = lower value 1.01 | S. cerevisiae deletion strains, locus YNL067W, strain RPL9B, stronger effect = lower value 0.998 | S. cerevisiae deletion strains, locus YNL071W, strain lat1, stronger effect = lower value 1.02 | S. cerevisiae deletion strains, locus YNL128W, strain TEP1, stronger effect = lower value 1.02 | S. cerevisiae deletion strains, locus YNL153C, strain GIM3, stronger effect = lower value 1.01 | S. cerevisiae deletion strains, locus YNL183C, strain NPR1, stronger effect = lower value 0.957 | S. cerevisiae deletion strains, locus YNL209W, strain ssb2, stronger effect = lower value 1.01 | S. cerevisiae deletion strains, locus YNL233W, strain BNI4, stronger effect = lower value 1 | S. cerevisiae deletion strains, locus YNL248C, strain rpa49, stronger effect = lower value 1.02 | S. cerevisiae deletion strains, locus YNL271C, strain bni1, stronger effect = lower value 1.01 | S. cerevisiae deletion strains, locus YNL298W, strain CLA4, stronger effect = lower value 0.986 | S. cerevisiae deletion strains, locus YNL307C, strain MCK1, stronger effect = lower value 1.02 | S. cerevisiae deletion strains, locus YNL322C, strain KRE1 (second series), stronger effect = lower value 1.02 | S. cerevisiae deletion strains, locus YNR049C, strain mso1, stronger effect = lower value 1.01 | S. cerevisiae deletion strains, locus YNR052C, strain pop2, stronger effect = lower value 1 | S. cerevisiae deletion strains, locus YOL012C, strain htz1 0.967 | S. cerevisiae deletion strains, locus YOL147C, strain pex11, stronger effect = lower value 1 | S. cerevisiae deletion strains, locus YOR001W, strain rrp6, stronger effect = lower value 1 | S. cerevisiae deletion strains, locus YOR061W, strain CKA2, stronger effect = lower value 1.01 | S. cerevisiae deletion strains, locus YOR069W, strain VPS5, stronger effect = lower value 1.01 | S. cerevisiae deletion strains, locus YOR070C, strain gyp1, stronger effect = lower value 1.03 | S. cerevisiae deletion strains, locus YOR080W, strain dia2, stronger effect = lower value 1.01 | S. cerevisiae deletion strains, locus YOR083W, strain WHI5, stronger effect = lower value 1.03 | S. cerevisiae deletion strains, locus YOR106W, strain vam3, stronger effect = lower value 1.03 | S. cerevisiae deletion strains, locus YOR136W, strain idh2, stronger effect = lower value 0.989 | S. cerevisiae deletion strains, locus YOR144C, strain elg1, stronger effect = lower value 1 | S. cerevisiae deletion strains, locus YOR184W, strain ser1, stronger effect = lower value 0.997 | S. cerevisiae deletion strains, locus YOR231W, strain MKK1, stronger effect = lower value 1 | S. cerevisiae deletion strains, locus YOR265W, strain rbl2, stronger effect = lower value 1.02 | S. cerevisiae deletion strains, locus YOR270C, strain vph1, stronger effect = lower value 1.03 | S. cerevisiae deletion strains, locus YOR290C, strain snf2, stronger effect = lower value 0.997 | S. cerevisiae deletion strains, locus YOR316C, strain cot1, stronger effect = lower value 1.01 | S. cerevisiae deletion strains, locus YPL051W, strain arl3, stronger effect = lower value 1.04 | S. cerevisiae deletion strains, locus YPL078C, strain atp4, stronger effect = lower value 1.02 | S. cerevisiae deletion strains, locus YPL106C, strain sse1, stronger effect = lower value 1.02 | S. cerevisiae deletion strains, locus YPL240C, strain hsp82, stronger effect = lower value 0.994 | S. cerevisiae deletion strains, locus YPL256C, strain CLN2, stronger effect = lower value 1 | S. cerevisiae deletion strains, locus YPR119W, strain clb2, stronger effect = lower value 0.997 | S. cerevisiae deletion strains, locus YPR141C, strain kar3, stronger effect = lower value 1 | S. cerevisiae deletion strains, locus YPR163C, strain tif3, stronger effect = lower value 1 | S. cerevisiae deletion strains, locus YPR167C, strain met16, stronger effect = lower value 0.999 | S. cerevisiae deletion strains, strain wtn01, stronger effect = lower value 0.995 | S. cerevisiae strains, strain wild type, stronger effect = lower value 1.01
